Screening data: PubChem BioAssay, Broad Institute
NOMO-1 viab – STK33 inhibitor candidate reducing NOMO-1 cell viability | NOMO-1 AML viability, CellTiter-Glo luminescence, 72 h | inhibition, % (no concentration beside the values) | 7.5% of 37,000 active; in the data active = inhibition above about 80%; inconclusive = no clear call, values can overlap the other calls
YB-1 expression – YB-1 expression inhibition | U2OS, qRT-PCR YB-1 vs CDIP delta delta Cp, 16 h; stronger effect = higher value; zero = DMSO, each unit about twofold | delta delta Cp (YB-1 minus CDIP) (concentration not given with the values) | 0.37% of 30,000 active | AID 434959;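 active = delta delta Cp rounded down to an integer at or above 3, about 3 SD of DMSO wells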;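 also: higher means less YB-1 transcript or more CDIP transcript relative to DMSO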
U2OS ROS induce – raises reactive oxygen species in U2OS cancer cells; U2OS ROS induction, H2DCF-DA fluorescence; ROS induction (% of piperlongumine), % at 10 µM; 2% of 46,000 active; in the data active = ROS induction above about 79%, passing the limit was not always enough; inconclusive = no clear call, values can overlap the other calls;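 also: 0% = DMSO vehicle median and 100% = reference compound median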
PD-1 reverse act – activators reversing PD-1 mediated T-cell inhibition; primary human CD4 T cells, PD-L1 beads, CellTiter-Glo 96 h; activation, % (concentration not given with the values); 29,000 tested, under 10 active; call rule not given here;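 also: 0% = median vehicle wells and 100% = positive control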
Numbers without * were called inactive; u = inconclusive; x = no result given. The full list was thinned out, with hits kept by preference.

SMILES	NOMO-1 viab	YB-1 expression	U2OS ROS induce	PD-1 reverse act
C[C@@H]1CCCCO[C@H](CN(C)C)[C@@H](C)CN([C@H](C)CO)C(=O)c2cc(NS(=O)(=O)c3ccc(F)cc3)ccc2O1	12.6	0.469	92.7*	x
N#CSCC(=O)C12CC3CC(CC(C3)C1)C2	112.8*	-0.689	55.2	-7.1
O=C1O[C@@H](c2ccccc2)[C@@H](c2ccccc2)N2[C@@H](c3ccc(OCCO)cc3)[C@]3(C(=O)Nc4ccccc43)[C@@H](C(=O)N3CCN(c4ncccn4)CC3)[C@H]12	x	-0.193	96.5*	x
COC(=O)CSc1nnc2c3c4c(sc3nc(-c3ccccc3Cl)n12)CCCC4	18.3	x	x	x
O=C(CC1(O)C(=O)N(Cc2ccc(Cl)c(Cl)c2)c2ccccc21)c1cccc([N+](=O)[O-])c1 (configuration not stated)	108.1*	x	35.3	-5.5
CN/C(=C/[N+](=O)[O-])NCCSCc1csc(CN(C)C)n1	11.3	3.8*	-3.3	-1.2
O=C(CSc1ccccc1)Nc1ccc(C(=O)Nc2ccc(Br)cc2C(=O)O)cc1	15.9	x	x	x
C[C@@H]1CN([C@H](C)CO)C(=O)Cc2cc(NC(=O)Nc3ccc(F)cc3)ccc2O[C@@H]1CN(C)S(=O)(=O)c1cn(C)cn1	20.0	0.163	-0.3	x
COc1cccc(NC(=O)N(C)C[C@H]2OCc3cn(nn3)CCCC(=O)N([C@H](C)CO)C[C@H]2C)c1	x	-0.236	-4.1	x
COc1ccc(NC(=O)N(C)C[C@@H]2Oc3c(NC(=O)Nc4ccc(C(F)(F)F)cc4)cccc3C(=O)N([C@@H](C)CO)C[C@H]2C)cc1	93.4*	0.148	9.2	-3.5
Cc1ccnc(NC(c2ccccn2)c2ccc3ccc(C)nc3c2O)c1 (configuration not stated)	116.2*	x	x	-14.4
C[C@@H]1CCCCO[C@@H](CN(C)S(=O)(=O)c2cccs2)[C@@H](C)CN([C@H](C)CO)C(=O)c2cc(NS(=O)(=O)c3ccc(F)cc3)ccc2O1	11.9	-0.233	101.7*	-1.9
O=C(Cn1c(=O)c2cccn2c2ccccc21)NCc1ccccc1	x	x	-9.5	x
CCCCN(C)c1ccc(C(=O)OC)cc1NC(=S)Nc1cccc(C)c1	x	x	1.6	x
Cc1ccc([N+](=O)[O-])cc1N(CC(=O)Nc1ccc(I)cc1)S(C)(=O)=O	120.8*	x	6.7	-0.2
COc1ccc(S(=O)(=O)Nc2ccc3c(c2)CC(=O)N([C@@H](C)CO)C[C@H](C)[C@H](CN(C)Cc2ccc(-c4ccccc4)cc2)O3)cc1	89.8*	-0.268	-2.8	0.2
CCC(C)CC(C)/C=C\C1OC2=C(C(=O)OC2(C)O)C(O)C1O (configuration not stated)	108.1*	0.936	-6.0	-8.3
COc1ccc(CN2C(=O)C(O)(CC(=O)c3ccc(C)s3)c3ccccc32)cc1OC (configuration not stated)	114.1*	x	x	x
Cc1[nH]c2ccccc2c1C(c1ccccc1)N1CCN(C)CC1 (configuration not stated)	117.0*	-0.272	61.7	-6.9
Cc1nc(S(=O)(=O)NC[C@@H]2CCCN(Cc3cccc(OCCO)c3)C2)cn1C	x	-0.238	25.6	x
COc1ccc(CC(=O)N2CCN(c3ncccn3)CC2)cc1OC	x	x	-5.0	x
C[C@@H]1CCCCO[C@H](CN(C)Cc2ccc(Cl)c(Cl)c2)[C@@H](C)CN([C@H](C)CO)C(=O)c2cc(NS(=O)(=O)c3ccc(F)cc3)ccc2O1	60.8	-0.00423	43.2	-1.5
C[C@H](CO)N1C[C@H](C)[C@H](CN(C)C(=O)Nc2ccc(C(F)(F)F)cc2)Oc2c(NS(=O)(=O)c3ccc(F)cc3)cccc2C1=O	84.2*	0.465	47.7	-3.8
COc1cc(C2NC(=S)NC(C)=C2C(=O)Nc2ccccc2Cl)ccc1OCC#N (configuration not stated)	-7.8	x	102.6*	-2.8
C[C@H]1CN([C@@H](C)CO)C(=O)Cc2cc(NS(=O)(=O)c3cn(C)cn3)ccc2O[C@H]1CN(C)C(=O)Nc1cccc2ccccc12	14.5	-0.542	121.1*	1.5
SMILES	NOMO-1 viab	YB-1 expression	U2OS ROS induce	PD-1 reverse act
CS(=O)(=O)N(CC(=O)Nc1ccc(Cl)c(Cl)c1)c1ccc(Br)cc1	114.5*	x	-6.0	-13.7
COc1ccc(S(=O)(=O)Nc2ccc3c(c2)CC(=O)N([C@H](C)CO)C[C@H](C)[C@H](CN(C)Cc2ccc(-c4ccccc4)cc2)O3)cc1	88.3*	0.239	8.3	x
CN(C(=S)SCc1ccccc1)c1ccccc1	x	x	54.0	x
O=S(=O)(CCSc1ccccn1)c1nc2ccccc2s1	107.9*	x	x	x
COc1ccc(CC(=O)NC2CCCCC2)cc1OC	15.9	-0.447	-3.5	0.4
COC(=O)C(CC#Cc1ccc2c(c1)[C@]1(C(=O)N2)[C@H](c2ccc(OCCO)cc2)N2[C@H](c3ccccc3)[C@H](c3ccccc3)OC(=O)[C@H]2[C@@H]1C(=O)N1CCN(c2ncccn2)CC1)C(=O)OC	x	-0.167	54.0	x
COc1ccc(CCNC(=O)CSc2ncnc3c2nnn3Cc2ccccc2)cc1OC	x	x	11.5	x
CC(=O)Nc1cc(C(=O)N2CCN(c3cc(Cl)ccc3C)CC2)ccc1Sc1ccc(F)cc1	x	x	7.6	x
CCOc1ccc(-n2c(SCC(=O)c3ccc(Br)cc3)nnc2-c2cccnc2)cc1	20.7	x	18.8	-3.3
Cc1ccc(S(=O)(=O)Nc2ccc3c(c2)C(=O)N([C@@H](C)CO)C[C@@H](C)[C@H](CN(C)Cc2ccc(-c4ccccc4)cc2)O3)cc1	122.6*	0.101	15.5	0.0
C[C@@H]1CN([C@H](C)CO)C(=O)c2cccc(NC(=O)Nc3ccc(C(F)(F)F)cc3)c2O[C@H]1CN(C)C(=O)Nc1ccc(C(F)(F)F)cc1	u	0.0201	2.2	x
COC(=O)CCCCCCC(=O)N/N=C/c1ccc2c(c1)CCO2	x	0.0115	-2.4	x
Cc1cc(N(CC(=O)Nc2ccc(F)c(Cl)c2)S(C)(=O)=O)ccc1Br	92.8*	x	-13.6	-7.9
CCOC(=O)c1c(NC(=S)NC(=O)c2ccc3c(c2)OCCO3)sc(C(=O)OC)c1C	-4.9	x	-19.5	1.2
C[C@H]1CN([C@@H](C)CO)C(=O)c2cc(NC(=O)Nc3ccc(C(F)(F)F)cc3)ccc2O[C@@H]1CN(C)Cc1ccncc1	36.3	0.427	2.2	-1.9
COC(=O)c1ccc(NC(=O)CSc2nnc(C)s2)cc1	18.7	x	-2.1	2.0
O=C(/C=C/C=C/c1ccc2c(c1)OCO2)N1CCCC1	x	0.933	-5.0	x
CCC1c2[nH]c3ccccc3c2CCN1C(=O)c1ccc(Cl)cc1 (configuration not stated)	84.2*	-0.0644	22.6	-0.4
C[C@@H]1CN([C@H](C)CO)C(=O)c2cccc(NC(=O)c3ccc(-c4nccs4)cc3)c2O[C@H]1CN(C)Cc1ccc(-c2ccccc2)cc1	24.3	0.172	39.5	-1.8
C[C@H]1CN([C@@H](C)CO)C(=O)c2cccc(NC(=O)c3ccc(-c4nccs4)cc3)c2O[C@H]1CN(C)Cc1ccc(Cl)c(Cl)c1	102.3*	0.0407	71.8	x
COc1cccc(NC(=O)N(C)C[C@@H]2OCc3cn(nn3)CCCC(=O)N([C@H](C)CO)C[C@H]2C)c1	x	-0.231	107.7*	x
C[C@@H]1CN([C@H](C)CO)C(=O)Cc2cc(NC(=O)Nc3ccc4c(c3)OCO4)ccc2O[C@@H]1CN(C)Cc1ccc(C(F)(F)F)cc1	81.0*	1.11	6.7	-2.9
Cc1ccccc1CN1C(=O)C(O)(CC(=O)c2ccncc2)c2cc(Cl)ccc21 (configuration not stated)	128.5*	x	1.4	-7.5
C=CCNc1ncnc2c1c(-c1ccccc1)cn2-c1cccc(C)c1	x	x	39.3	x
